TDP1 inh: blocks human tyrosyl-DNA phosphodiesterase 1. Q9NUW8. recombinant TDP1, AlphaScreen DNA substrate cleavage. Potency, µM (highest dose often 130 µM), hits mostly inhibitors. actives 0.28% (n = 350,000). AID 485290; note: nearly all actives have a fitted effect of over 40% in size
Target sequence (Q9NUW8 whole entry, looked up): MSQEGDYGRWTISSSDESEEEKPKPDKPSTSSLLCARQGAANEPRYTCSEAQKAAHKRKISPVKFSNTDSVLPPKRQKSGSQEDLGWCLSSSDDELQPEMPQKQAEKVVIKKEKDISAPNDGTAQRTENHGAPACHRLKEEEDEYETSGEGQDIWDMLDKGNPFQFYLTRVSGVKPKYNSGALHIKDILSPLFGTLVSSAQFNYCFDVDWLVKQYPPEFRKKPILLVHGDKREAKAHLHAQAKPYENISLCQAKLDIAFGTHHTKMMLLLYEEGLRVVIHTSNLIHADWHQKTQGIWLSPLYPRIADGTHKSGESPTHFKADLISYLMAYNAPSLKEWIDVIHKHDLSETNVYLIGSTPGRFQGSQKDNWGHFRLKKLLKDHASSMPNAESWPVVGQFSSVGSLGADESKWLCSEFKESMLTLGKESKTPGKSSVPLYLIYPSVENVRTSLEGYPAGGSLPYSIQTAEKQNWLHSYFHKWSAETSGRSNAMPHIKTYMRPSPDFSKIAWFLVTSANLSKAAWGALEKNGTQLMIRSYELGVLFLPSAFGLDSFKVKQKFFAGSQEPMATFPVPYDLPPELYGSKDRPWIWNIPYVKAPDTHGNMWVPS
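Signal: AlphaScreen proximity between streptavidin donor and anti-FITC acceptor beads on intact substrate. Reaction: Tdp1 1 nM, substrate 15 nM final, 5 min RT after 15 min compound preincubation.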
BLM inh-1: blocks DNA unwinding by human BLM helicase. actives 0.2% (n = 350,000). Potency, µM (titrated, usually from 56.1 µM), actives largely listed as inhibitors. AID 2528. recombinant BLM DNA unwinding, fluorescence dequenching; note: nearly all actives have a fitted effect of over 35% in size
APE1 inh-1: blocks human APE1 abasic DNA cleavage; P27695; recombinant APE1, TAMRA/BHQ-2 abasic DNA cleavage fluorescence; Potency, µM (highest dose often 65.8 µM), hits mostly inhibitors; actives 0.35% (n = 350,000); AID 2517; note: nearly all actives have a fitted effect of over 55% in size
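Readout is kinetic fluorescence (ex 525, em 598 nm) from cleavage of 50 nM TAMRA/BHQ-2 THF abasic duplex by 0.75 nM APE1, compound added 15 min beforehand at RT.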
KAT2A inh: inhibitors of human GCN5L2 histone acetyltransferase | Q92830 | AID 504327 | GCN5L2 HAT assay, ThioGlo1 CoA-SH fluorescence | Potency, µM (highest dose often 58.9 µM), usual class: inhibitors | actives 0.21% (n = 390,000)
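Free CoA generated was detected with ThioGlo1 (50uM) fluorescence at Ex340nm/Em540nm, read immediately and after 20 min at room temperature. Enzyme, 20 nM in HEPES pH 7.5 buffer, saw compounds 15 min before adding 75uM H3(1-25) peptide and 70uM acetyl-CoA.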
RECQ1 inh-1: inhibitors of human RECQ1 DNA helicase; P46063; RECQ1 DNA unwinding, red fluorescence kinetic read; Potency, µM (doses to about 57.3 µM), hits mostly inhibitors; actives 0.54% (n = 240,000); AID 2549; note: nearly all actives have a fitted effect of over 30% in size
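50 nM RECQ1T1 preincubated 15 min with compound in Tris pH 8.0 buffer with MgCl2, DTT, Tween-20 and 2.5 ug/ml poly(dI-dC); started with 200 nM TAMRA/BHQ-2 forked duplex and 2 mM ATP. Unwinding read as fluorescence (525/598 nm), two reads 2 h apart.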
APE1 dye cs: DNA dye displacement counter-screen activity; shares compounds with APE1 inh-1; actives 7% (n = 480); Potency, µM (doses to about 28.5 µM), actives largely listed as inhibitors; DNA fluorescent dye displacement counterscreen, fluorescence; AID 2564;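 note: loss of thiazole orange fluorescence as the dye is displaced from duplex DNA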
Endo IV inh: Endo IV (E. coli) inhibition counter-screen; shares compounds with APE1 inh-1; E. coli Endo IV, fluorogenic AP-site DNA cleavage; Potency, µM (highest dose often 27.1 µM), actives largely listed as inhibitors; actives 4% (n = 560)
APE1 inh-2: APE1 (human) endonuclease inhibition, confirmation; shares compounds with APE1 inh-1; actives 44% (n = 750); purified APE1, fluorogenic abasic-site DNA cleavage; AID 2572; Potency, µM (top dose mostly 57.1 µM), actives largely listed as inhibitors; note: nearly all actives have a fitted effect of over 30% in size
APE1 FP inh: compounds that displace a DNA probe from human APE1; APE1 binding to TAMRA-labelled double-stranded DNA, fluorescence polarization displacement; shares compounds with APE1 inh-1; actives 7% (n = 480); Potency, µM (doses to about 28.5 µM), usual class: inhibitors
BLM inh-2: confirmation of inhibitors of human Bloom syndrome helicase BLM; BLM DNA unwinding, fluorescence quenching, biochemical; Potency, µM, hits mostly inhibitors; actives 40% (n = 220); shares compounds with BLM inh-1;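 note: strand separation dequenches TAMRA so unwinding raises red fluorescence; series mostly up to about 69 µM; nearly all actives have a fitted effect of over 45% in size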
RECQ1 inh conf: confirmation of human RECQ1 helicase inhibitors; shares compounds with RECQ1 inh-1; RECQ1 helicase DNA unwinding, fluorescence; Potency, µM (highest dose often 229 µM), hits mostly inhibitors; actives 28% (n = 610); AID 2708; note: nearly all actives have a fitted effect of over 45% in size
ADP FP counter: ADP displacement flagged in RECQ1 inhibitor counter-screen; AID 2711; Potency, µM (series often up to 228 µM), most hits filed as inhibitors; shares compounds with RECQ1 inh-1; actives 27% (n = 530); ADP fluorescence polarization displacement counterscreen; note: nearly all actives have a fitted effect of over 45% in size
RECQ1 inh-2: blocks human RECQ1 DNA unwinding | recombinant RECQ1 DNA unwinding, red fluorescence | actives 15% (n = 1,100) | Potency, µM (titrated, usually from 119 µM), hits mostly inhibitors | shares compounds with RECQ1 inh-1 | AID 504841; note: nearly all actives have a fitted effect of over 50% in size
Hits are given with their value; – = inactive; ? = inconclusive; · = no result shown; ! = not confirmed by another sample. Most compounds without a hit are left out; they make up all but 0.87% or so of the library. Calls come from the whole dose curve; as a rule, active = well fitted curve in the direction sought with a large enough effect; inconclusive = small, poorly fitted or top-dose-only effect, or another doubt; inactive = no such curve, though single readings can be large; an effect the other way counts as inactive or inconclusive.

SMILES | TDP1 inh | BLM inh-1 | APE1 inh-1 | KAT2A inh | RECQ1 inh-1 | Endo IV inh | APE1 inh-2 | others
COc1ccc2[nH]cc(C3=CCNCC3)c2c1 | – | – | – | – | – | · | ·
CCc1c(C(=O)OC)ncc2[nH]c3cc(OC)c(OC)cc3c12 | – | · | – | · | – | – | –
O=C1C=CC(=O)c2c(O)cccc21 | – | 5.6µM | 0.32µM | 0.63µM | 4.5µM | – | ? | RECQ1 inh conf=7.9µM;ADP FP counter=?
NC(Cc1cc(O)c(O)cc1O)C(=O)O (stereo unspecified) | 0.18µM | · | 0.11µM | 0.63µM | 0.63µM | – | 0.79µM | RECQ1 inh conf=45µM;ADP FP counter=20µM
COc1cc(OC)c(OC)cc1/C=C1/C(=O)NC(=O)N(Cc2ccccc2)C1=O | – | – | – | – | – | · | ·
CCc1ccc(N2C(=O)NC(=O)/C(=C/c3cccn3CCOc3ccc(C)cc3)C2=O)cc1 | – | – | ? | – | ? | · | ·
CCOP(=S)(OCC)Oc1ccc(Cl)cc1Cl | ? | – | – | – | – | · | ·
CCOC(=O)c1c(NC(=O)c2c(N)n(CCCOC)c3nc4ccccc4nc23)sc2c1CCCC2 | – | 4µM | – | – | – | · | · | BLM inh-2=–
C/C=C1/C[C@@H](C)[C@@](C)(O)C(=O)OCC2=CCN3CC[C@@H](OC1=O)[C@@H]23 | – | – | ? | · | ? | · | · | RECQ1 inh-2=–
CC(C)OCCCNC(=O)c1c(N)n(CC2CCCO2)c2nc3ccccc3nc12 (stereo unspecified) | · | 5µM | – | ? | – | · | · | BLM inh-2=–
O=c1ccc2cc(OC3OC(CO)C(O)C(O)C3O)c(O)cc2o1 (stereo unspecified) | – | – | – | · | – | · | ·
COC(C(=O)C(O)C(C)O)C1Cc2cc3cc(OC4CC(OC5CC(O)C(OC)C(C)O5)C(OC(C)=O)C(C)O4)c(C)c(O)c3c(O)c2C(=O)C1OC1CC(OC2CC(OC3CC(C)(O)C(OC(C)=O)C(C)O3)C(O)C(C)O2)C(O)C(C)O1 (stereo unspecified) | – | ? | · | – | · | · | ·
CC1=NCCc2c1[nH]c1cc(O)ccc21 | – | 40µM! | ? | ? | ? | · | · | BLM inh-2=–
Cc1cccn2c(=O)cc(COc3cccc(NC(=O)COc4ccc(F)cc4)c3)nc12 | – | 14µM | · | – | · | · | · | BLM inh-2=?
C=CC(=O)OCC(CC)CCCC (stereo unspecified) | – | · | – | · | – | · | ·
CN1Cc2ccccc2[C@@H]2c3cccc4[nH]cc(c34)C[C@H]21 | – | – | ? | – | – | – | ? | APE1 dye cs=–;APE1 FP inh=–
Oc1ccccc1O | ? | · | 28µM! | – | 16µM! | – | –
CC(C)C#N | – | · | – | · | – | · | ·
CN1CCCCC1Cn1cc(C(=O)c2cc([N+](=O)[O-])ccc2I)c2ccccc21 (stereo unspecified) | – | – | – | – | – | · | ·
CN(C)C1C(=O)C(C(N)=O)=C(O)[C@@]2(O)C(=O)C3=C(O)c4c(O)cccc4[C@](C)(O)C3C(O)C12 (stereo partly specified) | · | – | ? | – | 10µM | · | · | RECQ1 inh conf=–;ADP FP counter=7.1µM
O=C1NC(=O)N(c2ccc3c(c2)OCO3)C(=O)/C1=C\c1ccc(-c2ccccc2C(=O)O)o1 | 11µM | – | 20µM | – | – | – | 10µM | APE1 dye cs=–;APE1 FP inh=–
CO/N=C(\C(=O)N[C@@H]1C(=O)N2C(C(=O)O)=C(CSc3nc(=O)c(O)nn3C)CSC12)c1csc(N)n1 (stereo partly specified) | 7.1µM | · | 10µM | – | ? | – | 2.2µM
NCCc1cc(O)c(O)cc1O | 0.25µM | ? | 0.4µM | ? | 8.9µM | – | ? | APE1 dye cs=?;APE1 FP inh=28µM!;RECQ1 inh conf=126µM;ADP FP counter=100µM
CC(N)C(O)c1ccc(O)c(O)c1 (stereo unspecified) | – | – | 1.4µM! | – | 7.1µM! | – | – | APE1 dye cs=–;APE1 FP inh=–;RECQ1 inh conf=?;ADP FP counter=14µM
CNCC(O)c1ccc(OC(=O)C(C)(C)C)c(OC(=O)C(C)(C)C)c1 (stereo unspecified) | · | · | – | – | · | · | ·
SMILES | TDP1 inh | BLM inh-1 | APE1 inh-1 | KAT2A inh | RECQ1 inh-1 | Endo IV inh | APE1 inh-2 | others
CC(=O)c1cccc(OCC(=O)N2CCN(CC(=O)Nc3cccc(F)c3)CC2)c1 | – | · | – | – | · | · | ·
COc1ccc2c3c([nH]c2c1)C(C)=NCC3 | – | ? | ? | ? | 14µM! | · | · | RECQ1 inh conf=–;ADP FP counter=18µM;RECQ1 inh-2=50µM
C[C@@H](N)[C@@H](O)c1ccccc1 | · | · | – | · | · | · | ·
CC(O)CCl (stereo unspecified) | – | · | – | · | – | · | ·
CC1=C[C@@H]2c3cccc4[nH]cc(c34)C[C@H]2N(C)C1 | – | – | ? | – | – | · | ·
CCOC(=O)C1CCCN(c2ccc([N+](=O)[O-])c3nonc23)C1 (stereo unspecified) | – | – | ? | – | 28µM | · | · | RECQ1 inh-2=56µM
O=C(O)c1ccccc1O | – | – | – | ? | – | · | ·
CC[C@@]1(O)C(=O)OCc2c1cc1n(c2=O)Cc2cc3c(O)cccc3nc2-1 | ? | – | ? | ? | ? | · | · | RECQ1 inh-2=?
Cc1cc(/C=C2/C(=O)NC(=O)N(Cc3ccco3)C2=O)c(C)n1-c1ccccc1 | – | – | ? | – | 28µM | – | ? | APE1 dye cs=–;APE1 FP inh=–
Cc1cccc(OCCn2cccc2/C=C2/C(=O)NC(=O)N(Cc3ccco3)C2=O)c1 | – | 25µM | 7.9µM | ? | 8.9µM | – | 13µM | APE1 dye cs=–;APE1 FP inh=?;RECQ1 inh conf=?;ADP FP counter=–
C=C1C/C(=C/C)C(=O)O[C@@H]2CCN3CC=C(COC(=O)[C@]1(C)O)[C@@H]23 | – | – | ? | · | ? | · | ·
c1ccc(N=NNc2ccccc2)cc1 | – | · | – | · | – | · | ·

Compound activity from PubChem.
